Source: PubChem BioAssay (Tox21)
Where “and” joins values, the source holds several entries; their conditions need not be identical. Equal entries are not always repeated. Inconclusive results are not listed. Calls of active or inactive are those of the source. Unless noted, the call rests on the fitted dose curve; in most records, active means well fitted curve in the direction sought with a large enough effect in the repeat runs; inconclusive means weak or mixed curves; inactive means no such curve, though single readings can be large; an effect the other way counts as inactive or inconclusive.

How the values were obtained:
[1] = test system: thyroid hormone receptor (rat, GH3 cells); assay: qHTS assay to identify small molecule agonists of the thyroid receptor (TR) signaling pathway (AID 743066; calls by dose curve)
[2] = qHTS assay to identify small molecule antagonists of the estrogen receptor alpha (ER-alpha) signaling pathway - cell viability counter screen (AID 743074; calls by dose curve;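 further: HEK293 cells carrying ER-alpha-UAS-bla reporter stimulated with 17beta-estradiol; nearly all actives have a fitted effect of over 45% in size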)
[3] = qHTS assay to identify small molecule antagonists of the estrogen receptor alpha (ER-alpha) signaling pathway using the BG1 cell line - cell viability counter screen (AID 743081);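 further: compound given together with 17beta-estradiol as the ER stimulus; nearly all actives have a fitted effect of over 45% in size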; further: potency means the concentration at half of the fitted maximal effect
Aromatase (Homo sapiens) = Aromatase (Homo sapiens) (UniProt P11511); assay: qHTS assay to identify aromatase inhibitors (AID 743083); further: nearly all actives have a fitted effect of over 55% in size; further: potency means the concentration at half of the fitted maximal effect
Sequence of Aromatase (Homo sapiens) (P11511 whole entry, looked up): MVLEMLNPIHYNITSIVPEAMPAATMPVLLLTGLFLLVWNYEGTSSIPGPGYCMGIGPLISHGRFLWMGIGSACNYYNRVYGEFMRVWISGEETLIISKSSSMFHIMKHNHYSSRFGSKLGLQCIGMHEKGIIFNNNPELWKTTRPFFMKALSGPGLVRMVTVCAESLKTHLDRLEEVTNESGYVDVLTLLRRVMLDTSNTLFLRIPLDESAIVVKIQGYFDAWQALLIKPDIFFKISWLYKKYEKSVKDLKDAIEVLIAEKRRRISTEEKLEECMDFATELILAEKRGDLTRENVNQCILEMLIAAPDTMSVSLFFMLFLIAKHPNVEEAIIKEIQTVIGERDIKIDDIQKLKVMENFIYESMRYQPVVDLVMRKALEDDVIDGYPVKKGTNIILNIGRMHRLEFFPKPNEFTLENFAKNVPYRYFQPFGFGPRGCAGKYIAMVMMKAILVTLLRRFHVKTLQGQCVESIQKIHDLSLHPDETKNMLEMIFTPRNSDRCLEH

[4] = qHTS assay to identify aromatase inhibitors - cell viability counter screen (AID 743084);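 further: cells stimulated with testosterone during compound exposure; nearly all actives have a fitted effect of over 55% in size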; further: potency means the concentration at half of the fitted maximal effect
[5] = biological target: Estrogen receptor (Homo sapiens) (UniProt P03372); assay: qHTS assay to identify small molecule agonists of the estrogen receptor alpha (ER-alpha) signaling pathway (AID 743075; calls by dose curve;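 further: HEK293 GripTite cells with ER-alpha and UAS-driven beta-lactamase reporter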)
Sequence of Estrogen receptor (Homo sapiens) (P03372 whole entry, looked up): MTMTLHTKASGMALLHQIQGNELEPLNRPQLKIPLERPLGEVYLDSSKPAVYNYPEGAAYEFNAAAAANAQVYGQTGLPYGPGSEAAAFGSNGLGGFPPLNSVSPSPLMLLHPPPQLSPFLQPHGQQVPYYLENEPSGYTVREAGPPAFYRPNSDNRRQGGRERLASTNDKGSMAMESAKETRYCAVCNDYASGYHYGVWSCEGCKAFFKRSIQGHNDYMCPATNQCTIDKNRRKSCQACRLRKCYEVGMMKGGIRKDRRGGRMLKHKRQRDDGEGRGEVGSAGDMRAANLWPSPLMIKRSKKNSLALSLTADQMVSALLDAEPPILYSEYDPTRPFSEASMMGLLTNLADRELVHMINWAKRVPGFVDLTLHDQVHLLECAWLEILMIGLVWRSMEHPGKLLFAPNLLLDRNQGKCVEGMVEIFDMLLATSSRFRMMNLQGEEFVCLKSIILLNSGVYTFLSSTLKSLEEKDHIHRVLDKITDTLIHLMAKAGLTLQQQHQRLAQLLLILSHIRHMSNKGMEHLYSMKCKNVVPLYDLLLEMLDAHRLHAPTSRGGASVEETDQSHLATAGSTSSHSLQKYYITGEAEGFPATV

[6] = qHTS assay to identify small molecule antagonists of the estrogen receptor alpha (ER-alpha) signaling pathway using the BG1 cell line (AID 743080; calls by dose curve;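 further: BG1 cells stimulated with 17beta-estradiol alongside compound; nearly all actives have a fitted effect of over 25% in size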)
Summary of the method: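 Seeding, 24 h rest, compound transfer from DMSO, 17beta-estradiol addition, 21.5 h incubation, CellTiter-Fluor (30 min, 37 C), then ONE-Glo (30 min, room temperature): this sequence was run on BG1-Luc-4E2 reporter cells.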

[7] = biological target: Estrogen receptor (Homo sapiens) (UniProt P03372); assay: qHTS assay to identify small molecule agonists of the estrogen receptor alpha (ER-alpha) signaling pathway using the BG1 cell line (AID 743079); settings: BG1Luc4E2 cells, ERE-luciferase agonist, 22 h; activation: at 70.3 µM (top of the series); further: nearly all actives have a fitted effect of over 20% in size; further: potency means the concentration at half of the fitted maximal effect
[8] = biological target: Estrogen receptor (Homo sapiens) (UniProt P03372); assay: qHTS assay to identify small molecule antagonists of the estrogen receptor alpha (ER-alpha) signaling pathway (AID 743069; active means well fitted curve in the direction sought with a large enough effect in the signal ratio in the repeat runs, not every such curve was filed as active; the % refers to the signal ratio)
Summary of the method: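 ER-alpha-UAS-bla GripTite HEK293 line; 2% charcoal-stripped FBS overnight; plated, 4 hr 37C/5% CO2; cpd in DMSO + 17beta-estradiol, 18 hr 37C; LiveBLAzer B/G FRET substrate 2 hr RT; fluorescence intensity.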

Measured: Potency

C[C@@H]1C[C@H]2[C@@H]3CCC4=CC(=O)C=C[C@]4(C)[C@@]3(F)[C@@H](O)C[C@]2(C)[C@H]1C(=O)CO
inactive: [1] | [2] | [3] | Aromatase (Homo sapiens) | [4]

C[C@@H]1C[C@H]2[C@@H]3CCC4=CC(=O)C=C[C@]4(C)[C@@]3(F)[C@@H](O)C[C@]2(C)[C@@]1(O)C(=O)CO
inactive: [1] | [2] | [3] | Aromatase (Homo sapiens) | [4]

C(=C\c1ccccc1)/CN1CCN(C(c2ccccc2)c2ccccc2)CC1
inactive: [2] | [3] | Aromatase (Homo sapiens) | [4]

CC1(C)C2=CCCC(C)(C)[C@]23CC[C@H]1C3
inactive: [1] | [2] | [3] | [4]

N#C/C(=C1\SCC(c2ccccc2Cl)S1)n1ccnc1 (stereo not given)
active: Aromatase (Homo sapiens) 3.35 µM
inactive: [2] | [3] | [4]

Nc1ccc(C(=O)OCCCOC(=O)c2ccc(N)cc2)cc1
active: Aromatase (Homo sapiens) 30.6 µM
not listed: [7] | [8]
inactive: all other assays above

CCCCC/C(=C\c1ccccc1)CO
inactive: [1] | [2] | [3]
active: Aromatase (Homo sapiens) 30.3 µM

OC(CCCN1CCCCC1)(c1ccccc1)c1ccccc1
not listed: [2] | [3] | [8]
inactive: all other assays above

CC(=O)OCC(=O)[C@@]12OC(C)(C)O[C@@H]1C[C@H]1[C@@H]3C[C@H](F)C4=CC(=O)C=C[C@]4(C)[C@@]3(F)[C@@H](O)C[C@@]12C
inactive: [2] | [3] | Aromatase (Homo sapiens) | [4]

N#C[C@@H]1C[C@@H]2C[C@@H]2N1C(=O)[C@@H](N)C12CC3CC(CC(O)(C3)C1)C2
not listed: [1] | [8]
inactive: all other assays above

CO/N=C1\CN(c2nc3c(cc2F)c(=O)c(C(=O)O)cn3C2CC2)CC1CN (stereo not given)
not listed: [1]
inactive: all other assays above

O=C(/C=C/c1ccccc1)OCCCc1ccccc1
active: [7] 27.3 µM
inactive: [8] | [5] | [3] | Aromatase (Homo sapiens) | [4]

CC(C)C(OC(=O)c1ccccc1)C(C)(C)COC(=O)c1ccccc1 (stereo not given)
inactive: [1] | [3] | [4]

O=C(O)c1snc(Cl)c1Cl
inactive: [1] | [2] | [3] | Aromatase (Homo sapiens) | [4]

Cc1cc(S(=O)(=O)O)ccc1N=Nc1c(O)ccc2ccccc12
inactive: [1] | [2] | Aromatase (Homo sapiens)
active: [3] 30.6 µM | [4] 27.3 µM

Cc1oncc1C(=O)Nc1ccc(C(F)(F)F)cc1
not listed: [1] | [6]
inactive: all other assays above

CCCc1c(OCCCOc2ccc(OCC(=O)O)cc2)ccc(C(C)=O)c1O
not listed: Aromatase (Homo sapiens) | [8]
inactive: all other assays above

COc1ccccc1N=Nc1c(S(=O)(=O)O)cc2cc(S(=O)(=O)O)cc(NC(C)=O)c2c1O
inactive: [1] | [2]
active: [3] 28.8 µM | [4] 20.4 µM

O=C(Nc1ccc([N+](=O)[O-])cc1)Nc1ccc([N+](=O)[O-])cc1
inactive: [1] | [3] | Aromatase (Homo sapiens) | [4]

NC(=O)Cn1c(=O)cc(CCN2CCN(c3nccc4sccc34)CC2)c2ccc(F)cc21
not listed: [1] | [7] | [8]
inactive: all other assays above

Cc1cc(OI)c(C(C)C)cc1-c1cc(C(C)C)c(OI)cc1C
inactive: [1] | [2] | [3] | Aromatase (Homo sapiens) | [4]

Cc1cc(O)c2c(O)c3c(O)cccc3cc2c1
inactive: [1] | [2] | [3] | Aromatase (Homo sapiens) | [4]

CC(C)(C)CC(C)(C)c1ccc(OCCO)cc1
active: [3] 24.2 µM | Aromatase (Homo sapiens) 26.6 µM and 43 µM | [4] 33.5 µM and 30.5 µM
inactive: [2] | [5]

CCCC1C(CC)=CC(CC)=CN1c1ccccc1 (stereo not given)
inactive: [1] | [2] | Aromatase (Homo sapiens) | [4]

NC(=O)Nc1ccc(Cl)c(Cl)c1
inactive: [1] | [2] | [3] | Aromatase (Homo sapiens) | [4]

CCCCCCCCCCCC(=O)[O][Sn]([CH2]CCC)([CH2]CCC)[O]C(=O)CCCCCCCCCCC
inactive: [1] | [2] | Aromatase (Homo sapiens) | [4]

Cc1ccc(S)cc1
not listed: [1] | [2] | [8]
inactive: all other assays above

C=CC(C)=CCC=C(C)C
inactive: [1] | [2] | [3] | Aromatase (Homo sapiens) | [4]

CC(=O)CC(c1ccc([N+](=O)[O-])cc1)c1c(O)c2ccccc2oc1=O (stereo not given)
not listed: [1] | [8]
inactive: all other assays above

CC(C)(O)c1ccccc1CC[C@@H](SCC1(CC(=O)O)CC1)c1cccc(/C=C/c2ccc3ccc(Cl)cc3n2)c1
inactive: [5] | [3] | Aromatase (Homo sapiens) | [4]
